Measured values from the supplement of paper PMC10681739.

Legend:
ETS1 [1] = target: T1, ETS1 (UniProt P14921); assay: ETS1 binding intensity (PBM fluorescence), ETS1 alone (arbitrary fluorescence units); higher = stronger binding; conditions: ETS1 concentration 1 nM; RUNX1 concentration 0 nM
T1 sequence: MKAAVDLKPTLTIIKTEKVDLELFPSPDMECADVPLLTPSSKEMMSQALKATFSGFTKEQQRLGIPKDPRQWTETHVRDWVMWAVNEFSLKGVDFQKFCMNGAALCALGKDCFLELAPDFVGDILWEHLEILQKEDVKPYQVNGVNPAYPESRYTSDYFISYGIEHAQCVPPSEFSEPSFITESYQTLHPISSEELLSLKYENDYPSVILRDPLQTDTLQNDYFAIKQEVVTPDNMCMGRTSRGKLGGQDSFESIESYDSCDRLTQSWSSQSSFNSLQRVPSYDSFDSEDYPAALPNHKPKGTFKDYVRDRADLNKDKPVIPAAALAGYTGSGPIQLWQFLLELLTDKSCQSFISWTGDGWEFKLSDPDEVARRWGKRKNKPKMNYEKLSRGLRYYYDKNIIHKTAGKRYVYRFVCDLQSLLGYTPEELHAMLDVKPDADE

RUNX1 [2] = target: RUNX1 (UniProt Q01196); assay: RUNX1 binding intensity (PBM fluorescence), RUNX1 alone (arbitrary fluorescence units); higher = stronger binding; conditions: RUNX1 concentration 2 nM; ETS1 concentration 0 nM
Method: (§1)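 Cooperative gcPBM on 36-bp genomic probes with neighbouring ETS1 and RUNX1 sites. Recombinant human RUNX1 (2 nM) was incubated alone or with ETS1 (25 nM) and detected with anti-RUNX1 antibody plus Alexa488 secondary. Values are medians over 4 replicate spots; the RUNX1+ETS1 data were normalised to the RUNX1-only data. The probes sit in constant array flanks that are not printed.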

ETS1 [3] = target: T1, ETS1; assay: ETS1 binding intensity (PBM fluorescence) in presence of RUNX1, normalised to ETS1-only experiment (arbitrary fluorescence units); higher = stronger binding; conditions: ETS1 concentration 1 nM; RUNX1 concentration 25 nM
RUNX1 [4] = target: RUNX1 (UniProt Q01196); assay: RUNX1 binding intensity (PBM fluorescence) in presence of ETS1, normalised to RUNX1-only experiment (arbitrary fluorescence units); higher = stronger binding; conditions: RUNX1 concentration 2 nM; ETS1 concentration 25 nM
Method: as §1
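Wherever RUNX1 binding intensity (PBM fluorescence) in presence of ETS1, normalised to RUNX1-only experiment is given: Full-length recombinant human ETS1 or RUNX1 bound to double-stranded 36-bp genomic probes on microarrays, detected by protein-specific primary antibody and Alexa488 secondary, spot fluorescence as median of four replicate spots.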
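Wherever RUNX1 binding intensity (PBM fluorescence), RUNX1 alone is given: Full-length recombinant human RUNX1 bound to double-stranded 36-bp genomic probes on a high-density microarray, scored as Alexa488 fluorescence per spot via anti-RUNX1 antibody, median of four replicate spots.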

Sequence of RUNX1 (Q01196 whole entry): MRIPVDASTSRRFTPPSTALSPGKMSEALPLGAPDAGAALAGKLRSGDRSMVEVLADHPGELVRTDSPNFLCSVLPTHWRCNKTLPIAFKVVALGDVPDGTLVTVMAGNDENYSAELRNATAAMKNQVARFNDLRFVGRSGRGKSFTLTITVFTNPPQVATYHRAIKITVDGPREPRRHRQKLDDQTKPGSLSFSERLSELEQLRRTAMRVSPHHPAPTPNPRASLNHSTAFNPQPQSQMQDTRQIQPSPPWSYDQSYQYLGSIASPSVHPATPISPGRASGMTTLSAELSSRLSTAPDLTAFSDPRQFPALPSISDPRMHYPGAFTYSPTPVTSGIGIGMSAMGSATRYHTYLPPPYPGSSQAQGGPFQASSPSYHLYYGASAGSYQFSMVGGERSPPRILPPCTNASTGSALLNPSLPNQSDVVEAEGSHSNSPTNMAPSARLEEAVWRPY

| Sequence | ETS1 binding intensity (ETS1 [1]) | RUNX1 binding intensity (RUNX1 [2]) | ETS1 binding intensity (ETS1 [3]) | RUNX1 binding intensity (RUNX1 [4]) |
| --- | --- | --- | --- | --- |
| CTTTGTTGAAAAGGATGTGGTCATCTGATCTTGCTG | 1070 | 864 | 3320 | 2000 |
| CCCCGGGAAGGGAAGTTTGTGGCGGAGGAGGTTCGT | 592 | 805 | 589 | 934 |
| CTGGTTTCCAACATCCTGTGGGCGGCCTGGTTTCAG | 1260 | 785 | 1270 | 2210 |
| GACACCCCACACCGGAAACCTCAGACAGTCCTCAGC | 4120 | 1170 | 4680 | 2900 |
| GTGCAGGGCCCGGAAGCTCAGTGTGGTTAAAGACAT | 2010 | 805 | 5260 | 1540 |
| CTTAGCGGAAGAGGCGTGACCCAGGCGTACCGCAGG | 497 | 804 | 1320 | 870 |
| AACAAACCGGATGGGGTTCCCACCCGCAATCTTGTC | 1700 | 830 | 4570 | 1970 |
| GCGGGGACCCGGATGTGTGTGGTGGCGGCGGCCGAA | 3040 | 700 | 3350 | 1220 |
| TACCCAGAAAGGAAGTGGAACCTGCGGTGAGGCCCC | 1130 | 875 | 5650 | 1950 |
| AACTTAGCTTCCGGGAAGAAGGCGAGCGGTGGGAGG | 780 | 735 | 724 | 1400 |
| ATCAAACCCCAGGATATGTTGGTTTTGTAGGTTGTC | 562 | 874 | 524 | 629 |
| CAAATGAATAAAGGATGTGGTAAATTATTTTCTTCT | 935 | 814 | 5660 | 1780 |
| ACCTGCACTTCCTCCTCCCTAGACCGCACCCTTCTC | 491 | 2840 | 600 | 4300 |
| CGGGACTTCCTGTCTTCCCTGTTGCGGAGCTCTGAA | 1720 | 780 | 1830 | 2000 |
| GTGGTCGGGAGGGGAAGTGAGGCGGTTACCTCGGCG | 684 | 790 | 689 | 925 |
| TCGCTTCCGGTGTCGGTTACAGACTGTGGTTGCCAT | 3090 | 906 | 6190 | 3330 |
| GGAACAGGAAAAGCCTCCGGCAGCCCCTGCGGGCGG | 539 | 719 | 941 | 920 |
| GCCCAGTTCTCGCATCCGGTCTGCGGCGCGCTCGGG | 4380 | 828 | 5020 | 1840 |
| GCCAGCGGGGCTTCCGGCCCCGCAGGCAGAAGTCGA | 1460 | 646 | 1290 | 1260 |
